RAM inhibit: blocks the yeast RAM network | S. cerevisiae dse1pr::URA3 reporter, 5-FOA growth OD615, 2 d; analog-sensitive cbk1-as2 kinase mutant strain | inhibition, % at 50 µM | actives 1.8% (n = 190,000) | AID 868;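 active = inhibition above a set limit, 3 SD over mean compound inhibition, cut at about 8.4% in these data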;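 also: 0% = DMSO-only wells with no growth and 100% = 10 µM 1-NA-PP1 full growth; inhibition rescues growth on 5-FOA so higher OD means more RAM inhibition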
S1P4 agonist: agonists of human S1P4 receptor; O95977; S1P4-expressing cell line, agonist reporter assay; activation, % at 4.98 µM; actives 0.35% (n = 220,000); AID 1509; in the data active = activation above about 11%;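 also: 0% = DMSO vehicle and 100% = reference agonist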
ROMK mod: modulators of human ROMK potassium channel; Tet-inducible ROMK, thallium flux fluorescence; actives lie on both sides; B-score at 10 µM; actives 2% (n = 130,000);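 active = signal ratio slope over the read window, or its plate-corrected B-score, at least 3 SD from the plate mean, either direction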;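 also: B-score of the F/F0 ratio slope over 7 to 12 s after thallium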
KCC2 mod: KCC2 (human) Cl- transport modulation; actives 2.2% (n = 190,000); KCC2 cells, thallium flux FluoZin-2 fluorescence; Q9H2X9; B-score of Tl+ flux slope (higher = more flux/activation; lower = inhibition) at 10 µM;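 active = thallium flux slope and its plate-corrected score both differing from the plate sample mean at a set confidence after two filtering rounds, in either direction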;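 also: slope of fluorescence scaled to starting intensity during 10 to 20 s after thallium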
S1P4 antagonist: antagonists of human S1P4 receptor. inhibition, % at 4.98 µM. S1P4-expressing cells, antagonist mode, reporter read-out. actives 0.26% (n = 220,000). AID 1510; in the data active = inhibition above about 29%;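 also: 0% = wells stimulated with agonist and 100% = vehicle wells without agonist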
S1P3 antagonist: antagonists of human S1P3 receptor. inhibition, % at 4.98 µM. CHO S1P3 NFAT-BLA reporter, FRET fluorescence, antagonist mode. Q99500. actives 0.27% (n = 170,000);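 active = inhibition above the plate cutoff, the mean inhibition of test wells on that plate plus 3 SD, cut at about 28% in these data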;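 also: cells challenged with S1P at its EC80 of 0.8 µM; blue over green emission ratio from cleaved BLA substrate after 4 h stimulation; 0% = S1P-stimulated wells and 100% = unstimulated DMSO-only wells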
Target sequence (Q99500 whole entry, looked up): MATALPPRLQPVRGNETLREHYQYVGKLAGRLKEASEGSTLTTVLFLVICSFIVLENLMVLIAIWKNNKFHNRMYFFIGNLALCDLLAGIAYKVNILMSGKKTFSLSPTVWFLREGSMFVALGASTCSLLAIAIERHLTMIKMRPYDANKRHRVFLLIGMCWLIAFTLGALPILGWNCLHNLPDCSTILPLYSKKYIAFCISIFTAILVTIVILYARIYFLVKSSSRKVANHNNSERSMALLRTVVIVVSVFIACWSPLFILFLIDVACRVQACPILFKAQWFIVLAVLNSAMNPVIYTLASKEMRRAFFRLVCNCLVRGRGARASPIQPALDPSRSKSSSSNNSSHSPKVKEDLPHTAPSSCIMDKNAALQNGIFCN
* hit, by the source's call; · = no result given. Rows were chosen to be rich in hits. Some 5.1% of all compounds tested hit in one or more screens of this group.

SMILES	RAM inhibit	S1P4 agonist	ROMK mod	KCC2 mod	S1P4 antagonist	S1P3 antagonist
COC(=O)c1c(NC(=S)Nc2ccc(F)cc2[N+](=O)[O-])sc2c1CCCCC2	2	1	·	20*	-7	-1
O=C(NCCSc1ccccc1)c1ccc(CN2CCOCC2)cc1	·	0	·	-0.35	2	3
Clc1ccccc1-c1nnc2sc(CCc3ccccc3)nn12	1	2	-1.5	-3.4*	-10	-25
COc1ccc(NC(=O)C(Sc2ccccc2)c2ccccc2)c(OC)c1 (centres undefined)	2	1	-1.2	-1.1	-3	7
O=C(CN(Cc1ccccc1)S(=O)(=O)c1ccccc1)N/N=C/c1ccccc1C(=O)O	3	0	0.13	1.5	-11	1
CNS(=O)(=O)c1cc(N(C)S(=O)(=O)c2ccc(C)cc2)c(C)cc1C	10*	0	-1.5	-0.53	4	-8
COc1cccc(-c2cc(C(=O)Nc3ccccc3SC)no2)c1	8	0	·	1.2	-12	19
COc1ccc(C2(C(=O)NC3CCCCC3)CCOCC2)cc1OC	-1	1	0.51	0.43	-27	·
COc1cc(C(CC(=O)O)n2cnnn2)ccc1OC(C)C (centres undefined)	1	2	1.1	-0.023	2	-9
CCn1c2ccccc2c2cc(NC(=O)COC(=O)c3cc(Cl)c(N)cc3OC)ccc21	·	0	·	0.29	-6	6
CCOc1cc(/C=C2/COc3ccccc3C2=O)ccc1OCC(=O)N(C)C	3	-5	-1.9	-1.6	37*	3
N#Cc1c(-c2cccs2)nc(SCc2ccc(Cl)cc2)[nH]c1=O	6	3	3.6*	-3.5*	2	-35
Cc1ccc(C)c(OCCn2cc(/C=C(/C#N)C(=O)NCC3CCCO3)c3ccccc32)c1 (centres undefined)	8.8*	0	·	-0.26	-27	-16
C=C(C)Cn1c(-c2ccncc2)n[nH]c1=S	2	0	0.98	0.3	-13	-8
CCN(CC)c1ccc(-c2nn3c(-c4ccccc4OC)nnc3s2)cc1	2	1	3.9*	-1.4	6	24
COc1ccc(CN2CCN(CCC(C)C)C(CCO)C2)cc1Cn1cncn1 (centres undefined)	0	-1	0.9	0.66	1	-13
O=C(COc1ccc(Cl)cc1Cl)NNC(=S)Nc1ccc(F)cc1	4	1	0.89	4.1*	-21	·
CCOC(=O)C1=C(C)NC(C)=C(C(=O)OCC)C1c1cccs1	-2	2	·	-1	-10	-8
Cc1ccc(C(=O)N/C(=C\c2ccccc2)C(=O)NCC2CCCO2)cc1 (centres undefined)	0	0	·	2.5	-9	-8
C=CCN(CC=C)S(=O)(=O)c1ccc(NC(=S)NC(=O)/C=C/c2ccccc2)cc1	10*	-1	·	0.079	0	·
O=[N+]([O-])c1ccc(-c2cc(-c3ccncc3)nc3ccc4ccccc4c23)cc1	2	1	0.42	·	3	·
Cc1ccc2nsnc2c1NC(=O)c1cncc(Br)c1	6	0	0.59	0.75	-11	-20
COc1ccc(NC(=O)C(=O)NNC(=O)c2cccs2)cc1	0	0	·	12*	6	1
CCc1ccccc1NC(=O)N1C2CCCC1CC(NC(=O)C(C)(C)C)C2 (centres undefined)	3	0	·	-1.5	-12	63*
Cc1ccc2sc(N(CCCN(C)C)C(=O)CN3C(=O)c4ccccc4C3=O)nc2c1C	2	-2	1.8	1.6	1	5
SMILES	RAM inhibit	S1P4 agonist	ROMK mod	KCC2 mod	S1P4 antagonist	S1P3 antagonist
CC(C)(C)C1CCC2(CC1)CC(=O)c1ccccc1O2 (centres undefined)	·	·	·	-0.098	·	·
O=C(CNC(=O)c1cccs1)c1ccc(F)cc1	0	1	0.67	-0.66	-10	·
Cc1ccc(NC(=S)NCCSc2ccc(Cl)cc2)c(C)c1	11*	-1	·	-1.9	-2	5
O=c1c2ccccc2[nH]c(=S)n1C1CCCCC1	4	2	·	69*	-2	-2
N#Cc1cccc(S(=O)(=O)NCC(=O)OCC(=O)c2ccc[nH]2)c1	1	-1	0.57	-0.86	1	-16
CN1CCC(NC(=S)Nc2cccc([N+](=O)[O-])c2)CC1	1	2	0.26	1.2	-3	-9
CSc1ccc(CN2CCN(CCC(C)C)C(CCO)C2)cc1 (centres undefined)	2	3	0.34	-0.0047	-4	-8

Source: PubChem BioAssay (several laboratories)
